We go through 40 sequences from the supplement of paper PMC10681739.
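Also: Full-length recombinant human ETS1 or RUNX1 bound to double-stranded 36-bp genomic probes on microarrays, detected by protein-specific primary antibody and Alexa488 secondary, spot fluorescence as median of four replicate spots.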

Chain of RUNX1 (Q01196 whole entry): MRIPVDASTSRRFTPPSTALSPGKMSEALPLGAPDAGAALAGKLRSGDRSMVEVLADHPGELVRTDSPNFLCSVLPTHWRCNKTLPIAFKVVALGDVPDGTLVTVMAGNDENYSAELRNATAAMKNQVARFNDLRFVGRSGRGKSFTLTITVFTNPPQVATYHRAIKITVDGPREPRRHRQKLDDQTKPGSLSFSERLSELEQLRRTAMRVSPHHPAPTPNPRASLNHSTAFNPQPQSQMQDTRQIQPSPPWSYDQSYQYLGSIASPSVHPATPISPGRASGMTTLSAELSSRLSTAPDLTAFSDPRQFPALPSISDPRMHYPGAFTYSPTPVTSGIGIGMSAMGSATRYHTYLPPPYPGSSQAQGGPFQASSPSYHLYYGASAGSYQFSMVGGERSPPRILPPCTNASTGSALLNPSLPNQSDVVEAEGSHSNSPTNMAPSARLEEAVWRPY

The test deals with RUNX1 (UniProt Q01196). Description: RUNX1 binding intensity (PBM fluorescence) in presence of ETS1, normalised to RUNX1-only experiment (arbitrary fluorescence units); higher = stronger binding. The following applies: RUNX1 concentration 2 nM; ETS1 concentration 25 nM. How it is done:
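Cooperative gcPBM on 36-bp genomic probes with neighbouring ETS1 and RUNX1 sites. Recombinant human RUNX1 (2 nM) was incubated alone or with ETS1 (25 nM) and detected with anti-RUNX1 antibody plus Alexa488 secondary. Values are medians over 4 replicate spots; the RUNX1+ETS1 data were normalised to the RUNX1-only data. The probes sit in constant array flanks that are not printed.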
On to TGCTCAAATGCAGGATGTGGTCTGAGAGTTTCTCCT, for which the RUNX1 binding intensity was determined as 1680. Take CGTGTGGGAGGCCGGAAGTTGCGGCTTCATTACTCG: the RUNX1 binding intensity turned out to be 2710. In the case of GATGGTGTCTTTTGGGGATGTGGGTTTGGGGGATGG, the RUNX1 binding intensity was found to be 961. With GAAAGGGTTCATCCAGGAAACCACAACCCAGTGCCG the figure was 2110. For GCTGCAGCAGGCGGGAAGTCTGCGGTTCGCGGGCTC the value was 1830; for TGCCCTGACTTCCTGGTCCTGTGGTCAAGGATGGGG, 2000. Take AGGCTGTGGCGGAAGTGGTCGCGTTACCGCTTGTTT: the RUNX1 binding intensity was 3760. For GTGGATTTCACATCCTGTCCTAGCGGTATGTTTGTC the value was 1750. As to TTCGGATTCCCGGAAGAACCCGCAGCAGCTCCCAGG, the RUNX1 binding intensity amounted to 1190. With TGCATGTGCAGCAGAGGAAACCACAAGTTATTCCCT, the RUNX1 binding intensity came to 1600. Consider ACACCGGAAGCCCAACAGCATGCCGAGTAACCACCC, for which the RUNX1 binding intensity was determined as 1310. With ATCCCACTATAGGAAGCTTCTCTGTGGTTTTGAGCC the figure was 1910; with ATGTCAGGAAGAGGCTCAGGGCTGTGGTTTCTCTGT, 1070; with CTCCCCCTTTTTTTCCTGTGGTTTCATTGCATGTTG, 4190. For GTCCCCTGAATTTTCCTGTGGTTCTTATCACCAGGT the value was 1360; for GCGCGGCGCGACCGGACGCTGCGGGCGGGGAAGAGG, 929; for TAAGGATGTGTGGCTTCCAGATCAAAAACCGCAAAA, 10600.

For the sequence TAAGAGATTTCCTGTAAAGGTAACCACCAGCAAAGA, the RUNX1 binding intensity is 1230. For TTTTTAAGGTCAGGATGTGGGCACATCTAAGGGGCA the value was 1370; for CCGGGAAACACGGGAGAGCGACCGAAACCGCAATCA, 4390. With CTGTCCCTAGCAGGATGTGGTTTGCACATTGCTGCT the figure was 4600; with AAAACAACTCCAGGATGTGGTTTTACTCAGAATGTA, 2710; with AAGACAACATCCTGCCGGCACAGCCTGCGGGTTACT, 1420. With TCTGTGAAAAAGGATGTGCGGTTATGGAGGAGAACT the figure was 1930. As for TAAGTGCAGGAAACGGCTGTGTGGGTGTCAGTGATT, the RUNX1 binding intensity worked out at 906.

With CCACCACTCTAAGCAGGATGCGGTGCGACCCAAGAG, the RUNX1 binding intensity is 972. For CGACCGGAACCACTCTGAGGCGCTGCCGCAGACACC the value was 1010; for GACATCCAGGAAGTGGTGAGAAACCACGTGTGTGTT, 3070; for CTGGTAGAAAAGGAAGCAGGTTGTGGTGAGCATTTA, 932.

With CCCCTTAGCACAGGATGTGGTCTTTGCATCTTCATT, the RUNX1 binding intensity stood at 2960. On to GACTCTTCCGGCCCAGAGCTTTCGGAGTGCGGTTGC, for which the RUNX1 binding intensity turned out to be 2130. With CCAGCCACTTCCGCTCGTCCGCCTAATACCGCGCCT the figure was 4930; with CTCCTTCCTGTGTGTTACTCTTAAAAACCACAGAGG, 3040; with TGAGCAAGTTCCTTCCTGTCTGTGGTCCAGGGTTTA, 1510.

On to GAACTTCCGGGACCACGTGACGTAGAACCACAACAA, for which the RUNX1 binding intensity worked out at 1690.

For CTCACCCCTGGAGGATGTGGGTTTCCAGGCTGACAG, the RUNX1 binding intensity was 1190. For TGCGCCGGAAGTGCATGAGCTGCCGATGTGGTGCTT the value was 1220; for CTTTGTTGAAAAGGATGTGGTCATCTGATCTTGCTG, 2000; for TAAATCGGAAACTCGCCGCTCAGCCCGCAGCCGCCG, 808.

Regarding ATGTTAACATCCTGCCATGAAAACCGCAAGAAGGGC, the RUNX1 binding intensity amounted to 26000.
